# Out of some 1,300 compounds screened, about 460 (35%) were called active. Roughly 39% stayed inconclusive and do not appear here. Calls follow the shape of the dose curve; as a rule, active = well fitted inhibition curve with a large enough effect; inconclusive = small, poorly fitted or top-dose-only effect; inactive = flat fitted curve, though single readings scatter. Some of the results follow. A call without a number means that no potency is given here.
# Molecular target: Protein phosphatase EYA2 (Homo sapiens) (UniProt O00167)
# Sequence (O00167 whole entry, looked up): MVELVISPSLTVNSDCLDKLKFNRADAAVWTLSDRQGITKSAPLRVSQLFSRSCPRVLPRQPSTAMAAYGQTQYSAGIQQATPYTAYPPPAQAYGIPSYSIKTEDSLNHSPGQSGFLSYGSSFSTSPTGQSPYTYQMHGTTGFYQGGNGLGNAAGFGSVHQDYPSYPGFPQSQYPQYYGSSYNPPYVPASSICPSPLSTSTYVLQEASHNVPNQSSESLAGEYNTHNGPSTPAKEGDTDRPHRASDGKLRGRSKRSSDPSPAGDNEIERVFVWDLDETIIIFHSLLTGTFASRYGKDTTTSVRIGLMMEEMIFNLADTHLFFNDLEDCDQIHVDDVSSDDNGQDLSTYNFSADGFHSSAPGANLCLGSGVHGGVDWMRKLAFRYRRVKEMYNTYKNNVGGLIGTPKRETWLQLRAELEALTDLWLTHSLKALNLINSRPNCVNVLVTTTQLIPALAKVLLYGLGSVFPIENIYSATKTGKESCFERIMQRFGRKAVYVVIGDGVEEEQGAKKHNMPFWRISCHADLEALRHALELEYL
# Assay: qHTS for Inhibitors of the Phosphatase Activity of Eya2: Confirmatory Assay for Cherry-picked Compounds; also: nearly all actives have a fitted effect of over 65% in size
# Settings: purified EYA2 phosphatase activity, qHTS confirmation; series mostly up to 46.1 µM
# How it was run: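 Eya2 (0.2 uM working solution) preincubated 10 min at room temperature with compound in pH 7.5 HEPES buffer with MgCl2, BSA, DTT. OMFP added (50 uM working solution), 10 min more; fluorescence 485/525 nm, normalized to EGTA and DMSO.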
# Potency is read from the fitted curve at half-maximal effect.
row,Compound,Potency
1,COc1ccc(-c2cc(C3CCNCC3)[nH]n2)cc1,inactive
2,COc1cc2c(cc1OC)C(c1ccc([N+](=O)[O-])cc1)NCC2 (configuration not stated),inactive
3,C[n+]1ccc(/C=C/c2cc[n+](C)c3ccccc23)c2ccccc21,9.53 µM (active)
4,CCCC(=O)NC(=S)Nc1sc2c(c1C(N)=O)CCC2,inactive
5,O=C(CN1C(=O)c2ccccc2C1=O)Nc1nc(-c2cccc([N+](=O)[O-])c2)cs1,inactive
6,c1ccc(CSc2ccc3nnc(-c4ccccn4)n3n2)cc1,19 µM (active)
7,COc1ccc(/C=C2\CCc3ccccc3C2=O)cc1CN1CCOCC1,inactive
8,O=c1[nH]c(/C=C\c2ccc(O)cc2)nc(O)c1[N+](=O)[O-],inactive
9,COc1ccc2cc(C(=O)N3CCN(c4ccc(F)cc4)CC3)[nH]c2c1,inactive
10,Nc1nc2cc3ccccc3cc2[nH]c1=O,inactive
11,N#C/C(=C\c1ccc(OC(=O)c2ccccn2)cc1)C(N)=O,16.9 µM (active)
12,CCOc1cc(C=NNC(=O)c2cccc(S(=O)(=O)N3CCCC3)c2)ccc1O,6.01 µM (active)
13,CC1=C/C(=C\c2ccc(N(C)C)cc2)c2ccccc21,7.57 µM (active)
14,Cc1cc(C)c(OCCCCN(C)Cc2ccccc2)c(C)c1,inactive
15,Cc1ccc(CNC(=O)C2CCN(S(=O)(=O)c3ccc4nc5c(c(C(=O)O)c4c3)CC(C)CC5)CC2)cc1 (configuration not stated),8.49 µM (active)
16,CC(=O)Nc1cc(=O)c2cccnc2[nH]1,15.1 µM (active)
17,CNc1c(Br)cc(C(O)C2=CCc3ccccc32)cc1Br (configuration not stated),inactive
18,Cc1cc2oc(C(=O)N(Cc3ccc(N(C)C)cc3)CC3CCCO3)c(C)c2cc1C (configuration not stated),8.49 µM (active)
19,Cc1ccccc1OCCn1cc(C(=S)N2CCN(C)CC2)c2ccccc21,16.9 µM (active)
20,CCOc1ccc(S(=O)(=O)N2CCN(C)CC2)cc1NC(=O)c1ccccc1F,8.49 µM (active)
21,Cc1ccc(S(=O)(=O)Nc2c(C)n(C)n(-c3ccccc3)c2=O)cc1C(=O)OC(C)C(=O)N(C)c1ccccc1 (configuration not stated),inactive

row,Compound,Potency
1,COc1ccccc1-c1noc2c1C(=O)N(Cc1cn(-c3ccc(Cl)cc3)nn1)CC2,inactive
2,c1ccc2cc(CSCc3nc4ccccc4[nH]3)ccc2c1,inactive
3,CCOc1ccc(Nc2nc(N)nc(CN(C)C3CCCCC3)n2)cc1,inactive
4,COc1cc(NC(=O)c2ccc(S(=O)(=O)N(C)c3ccccc3)cc2)cc(OC)c1,inactive
5,COc1cc(NC(=O)c2cccs2)c(OC)cc1NC(=O)Cc1ccccc1,10.7 µM (active)
6,CN1C(=O)NC(c2ccccc2)(C(F)(F)F)S/C1=C(/C#N)c1nnc(N2CCOCC2)n1-c1ccccc1 (configuration not stated),inactive
7,COc1ccc2ccccc2c1C=NN1CCCCC1,16.9 µM (active)
8,CC(C)N=c1cc2n(-c3ccc(Cl)cc3)c3ccccc3nc-2cc1Nc1ccc(Cl)cc1,1.9 µM (active)
9,CC1CCN(C(=O)Nc2ccc3nc(-c4ccco4)c(-c4ccco4)nc3c2)CC1,6.75 µM (active)
10,Cc1cc(C(=O)COC(=O)c2ccc(O)cc2)c(C)n1CCc1ccc(F)cc1,inactive
11,CN(C)S(=O)(=O)n1cnc2ccccc21,inactive
12,Nc1c(N=Nc2ccc([N+](=O)[O-])cc2)c(S(=O)(=O)O)cc2cc(S(=O)(=O)O)c(/C=C/c3ccccc3)c(O)c12,7.57 µM (active)
13,Cn1c(=O)n(Cc2ccc(F)cc2)c(=O)c2c1nc1n2CCN1Cc1ccco1,16.9 µM (active)
14,O=C(Oc1ccc2c(c1)OCC2=O)c1ccc(Cl)cc1,2.39 µM (active)
15,CCn1c2ccccc2c2cc(NC(=O)COC(=O)c3ccc(NC(=O)CC#N)cc3)ccc21,inactive
16,CCOc1ccc2ccccc2c1C(=O)N[C@@H]1C(=O)N2[C@@H]1SC(C)(C)[C@@H]2C(=O)O,inactive
17,COc1ccccc1/C=C/C(=O)Oc1cccc2cccnc12,9.53 µM (active)
18,CC(Oc1ccc(F)cc1)C(=O)Nc1cc(S(=O)(=O)N2CCCCC2)ccc1N1CCN(C)CC1 (configuration not stated),inactive
19,CN(C)c1ccc(/C=C2\CCc3cc(N)ccc32)cc1,8.49 µM (active)
20,CCC(=O)Nc1nc2c(OC)ccc(OC)c2s1,inactive
21,CN(C)c1ccc2c(c1)C(=NO)c1ccccc1-2,9.53 µM (active)

row,Compound,Potency
1,O=C(CSc1nc2ccccc2n1CCc1ccccc1)c1ccc(O)c(O)c1,13.5 µM (active)
2,NC(=O)C1CCN(CC(=O)Nc2ccc3c(c2)OCO3)CC1,inactive
3,CS(=O)(=O)c1ccc(-c2nnc(NC(=O)C3=COCCO3)o2)cc1,inactive
4,CCOC(=O)C1CCCN(C2=C(NS(=O)(=O)c3ccc(Br)cc3)C(=O)c3ccccc3C2=O)C1 (configuration not stated),9.53 µM (active)
5,COc1ccccc1/C=C/C=N/N1CCN(Cc2cccc3ccccc23)CC1,8.49 µM (active)
6,O=C(SCc1c(O)c2ccccc2oc1=O)c1ccccc1,inactive
7,S=C(NCCCc1cnc[nH]1)NCCCN(Cc1ccc(Cl)cc1)c1ccc(-c2ccccc2)cn1,16.9 µM (active)
8,COc1ccccc1CNC(=O)CSc1ccc(-c2ccccn2)nn1,12 µM (active)
9,O=C1/C(=C/c2ccco2)SC(=S)N1c1cccnc1,12 µM (active)
10,COc1ccccc1NC(=O)NCCN1CCN(C(=O)Nc2ccccc2OC)CC1,inactive
11,O=C(Nc1cc([N+](=O)[O-])ccc1O)c1cccc(C(=O)Nc2cc([N+](=O)[O-])ccc2O)c1,3.79 µM (active)
12,CC1=C(C(=O)N2CCOCC2)CC(CC(=O)NC(c2ccccc2)c2ccccc2)C(=O)N1Cc1ccc(C(C)(C)C)cc1 (configuration not stated),inactive
13,COC(=O)c1c(C)[nH]c(C(=O)C(C)OC(=O)C2CC(=O)N(c3ccc(C)cc3)C2)c1C (configuration not stated),inactive
14,COc1ccc([C@H]2CC(=O)C=C(c3ccnc4ccc(Cl)cc34)C2)cc1,inactive
15,O=C(O)c1cc(N2N=C(C(F)(F)F)/C(=C/C=C/c3ccco3)C2=O)ccc1Cl,1.51 µM (active)
16,CC(=O)N1CCN(/[N+]([O-])=N/Oc2ccc([N+](=O)[O-])cc2[N+](=O)[O-])CC1,19 µM (active)
17,CNc1ccc(C=C2c3ccccc3-c3ccccc32)cc1,12 µM (active)
18,N=C1/C(=C/c2ccc(-c3cccc(C(=O)O)c3)o2)C(=O)N=C2SC=C(c3ccccc3)N12,inactive
19,CCOC(=O)C(C)Sc1nc(-c2ccccn2)ncc1OC (configuration not stated),2.13 µM (active)
20,O=C(O)c1ccc2c(c1)C(=O)N(c1cccc(-c3nc4ccccc4s3)c1)C2=O,inactive

# From PubChem BioAssay AID720540 (National Center for Advancing Translational Sciences (NCATS), 2013)
